Data on 14 compounds can be found in PubChem BioAssay (NCI).

Common to all, as to experiment: NCI-60 one-dose screen, 48 h (100 = growth as untreated, 0 = no growth, -100 = all killed)
What all share (details): 10 µM unless noted

Assay [1] relates to HCT-15 colon.
Assay [2] has as its system HT29 colon.
Assay [3] deals with SNB-75 CNS.
In assay [4] the test system is SNB-19 CNS.
Assay [5] has as its system U251 CNS.
The subject of assay [6] is PC-3 prostate.
Assay [7] concerns SK-MEL-5 melanoma.
The subject of assay [8] is UACC-62 melanoma.
The subject of assay [9] is LOX IMVI melanoma.
Assay [10] relates to SK-MEL-28 melanoma.

This is part of a sample that, as a whole, favours compounds with a hit. Of some 83,000 tested, about 20% had one in any assay.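 Growth was measured after 48 h exposure to one concentration of compound in 96-well plates. Values under 10 count as active.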 Unmarked numbers belong to inactive results. The source made the active and inactive calls.

`CCOC(=O)c1ccc(N2NC(=O)/C(=C/c3ccc([N+](=O)[O-])o3)C2=O)cc1`: the growth was 96.6% in assay [1]; 114% in [2]; 99.9% in assay [3]; 115% in [4]; 108% in [5]; 79.2% in [6]. Besides, the growth in assay [7] is 108%; in assay [8], 112%; in [9] it was 91.6%; in assay [10], 108%.
As to `N=C1CCC(=N)c2c1c(O)c1ccccc1c2O`, the growth was 108% in [1]; 101% in assay [2]; 87.2% in [3]; 103% in [4]; 100% in assay [5]; 80.3% in assay [6]. Further, the growth in [7] was 126%; in [8], 102%; in [9] it was 81.9%; in assay [10], 106%.
As to `c1ccc(Nc2nc(-c3ccccn3)cs2)nc1`, the growth was 20.1% in [1]; 27.4% in assay [2]; 42.7% in assay [3]; 18.6% in assay [4]; 7.62% (active) in [5]; 38% in assay [6]. The growth in assay [7] was 11%; in [8] it was -14.6% (active); in assay [9], 1.84% (active); in [10], 50.3%.
For `COc1cc(N=Nc2cc(Cc3ccc(N(C)C)cc3)c(N)cc2N(C)C)c2ncccc2c1`, the growth in assay [1] is -13.2% (active); in [2], -65.4% (active); in assay [3], 28.1%; in assay [4], 6.94% (active); in assay [5] it was -54.8% (active); in assay [6], 3.89% (active). Also, the growth in assay [7] is -13.8% (active); in assay [8], -34% (active); in assay [9], -83.2% (active); in assay [10], 15.7%.
Consider `S=C(c1ccc2c(c1)OCO2)N1CCN(c2ccccc2Cl)CC1`, for which the growth in [1] is 96.2%; in assay [2], 93.6%; in assay [3], 100%; in assay [4] it was 99.4%; in assay [5], 95.2%; in assay [6], 84.7%. Besides, the growth was 89.6% in assay [7], 89.5% in [8], 111% in assay [9] and 103% in assay [10].
Take `Cc1ccc(C2SCC(=O)N2Cc2ccccc2)cc1` (stereo not given): the growth in assay [1] is 100%; in assay [2], 96.9%; in assay [3] it was 95.1%; in assay [4], 98.9%; in [5], 97.6%; in assay [6] it was 92.1%. Besides, the growth is 105% in assay [7], 91.7% in [8], 97.9% in assay [9] and 106% in assay [10].
As to `C=C1C(=O)O[C@H]2[C@H]1CC/C(COC(=O)C(=O)c1c[nH]c3ccc(OC)cc13)=C\CC[C@@]1(C)O[C@@H]21`, the growth in [1] was -49.8% (active); in assay [2] it was -69.7% (active); in assay [3], -88.4% (active); in assay [4] it was -17.6% (active); in assay [5], -97.8% (active); in [6] it was -70% (active). For the same compound, the growth in [7] is -96.6% (active); in assay [8], -76.6% (active); in [9], -77.4% (active); in assay [10], -75.3% (active).
As for `COc1cc(CCC[P+](c2ccccc2)(c2ccccc2)c2ccccc2)cc2c1OCO2`, the growth in assay [1] was 106%; in assay [2], 79.3%; in assay [3], 12.7%; in assay [4], 14.9%; in [5], 23.9%; in [6], 16.7%. The growth in assay [7] is -41.2% (active); in assay [8], -3.87% (active); in [9], 32%; in [10], 27.1%.
For `CN(C)CCNc1nc2ccccc2c2c1c1c(n2Cc2ccccc2)-c2ccccc2C1=O`, the growth is -88.2% (active) in [1]; -100% (active) in assay [2]; -96.1% (active) in assay [3]; -86.3% (active) in assay [4]; -95.9% (active) in assay [5]; -88.6% (active) in [6]. Besides, the growth in assay [7] was -100% (active); in [8], -94.1% (active); in assay [9] it was -96.2% (active); in assay [10], -100% (active).
`CCc1ccccc1NC(=O)/C(C#N)=C/c1ccc(OC)cc1`: the growth was 101% in [1]; 100% in assay [2]; 99.3% in assay [3]; 111% in assay [4]; 106% in assay [5]; 81.1% in assay [6]. For the same compound, the growth is 96.3% in [7], 81.6% in [8], 102% in [9] and 92.9% in assay [10].
As to `COc1ccc(CN2C(=O)C(Cl)=C(Nc3cccc(C(F)(F)F)c3)C2=O)cc1`, the growth in assay [1] is 34.8%; in assay [2], 57.1%; in assay [3], 66.9%; in [4], 44.7%; in assay [5], 28.2%; in assay [6] it was 19.2%. In addition, the growth in assay [7] was 63.3%; in assay [8], 58.1%; in assay [9], 25.2%; in assay [10], 55.2%.
Consider `Clc1cc(Cl)cc(Nc2ccc3cc(OCCCN4CCOCC4)ccc3n2)c1`, for which the growth in assay [1] was 7.18% (active); in [2] it was -39.5% (active); in assay [3], 11%; in [4], 38.5%; in assay [5], 2.35% (active); in assay [6], 21.8%. Further, the growth in assay [7] is 71%; in [8] it was 12.9%; in assay [9] it was -77.6% (active); in [10], 27.8%.
Consider `CCOC(=O)/C=C/c1cc2cc(-c3csc4ccccc34)ccc2[nH]1`, for which the growth was 56.8% in [1]; 21.9% in assay [2]; 97.5% in assay [3]; 101% in assay [4]; 78.2% in [5]; 62% in [6]. Further, the growth in [7] was 87.6%; in assay [8], 67.5%; in [9], 64.7%; in assay [10], 104%.
In the case of `N#Cc1c2c(nn(-c3ccccc3)c1=O)C(O)=C([N+](=O)[O-])C(c1ccccc1)C2` (stereo not given), the growth was 54.7% in assay [1]; 94.1% in assay [2]; 90.6% in [3]; 84.2% in [4]; 57.7% in assay [5]; 80.5% in [6]. The growth in [7] was 92.9%; in [8] it was 84.6%; in assay [9], 17.9%; in assay [10] it was 96.4%.
